Assay results: PubChem BioAssay (NCATS)
Unmarked numbers belong to inactive results. Results filed as inconclusive are left out. Activity calls are given as the source filed them. Unless noted, the call rests on the fitted dose curve; in most records, active means well fitted curve in either direction with a large enough effect (not every such curve was filed as active); inconclusive means small, poorly fitted or top-dose-only effect, or another doubt; inactive means flat fitted curve, though single readings scatter.

Experiments:
[1] = molecular target: Lysosomal acid glucosylceramidase (Homo sapiens) (UniProt P04062); experiment: Glucocerebrosidase-p2 (AID 348; in the data active means potency below about 10 µM; further: potency means the concentration at half of the fitted maximal effect); settings: purified GBA, blue fluorogenic substrate, 40 min
Procedure, shortened: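 Normal human glucocerebrosidase (0.2 nM) with blue fluorogenic substrate (80 uM final) in citrate/phosphate pH 5.9 with 10mM sodium taurocholate, 0.01% tween-20; 40 min RT, NaOH/glycine stop; fluorescence Ex 365/Em 440; AC50 from a titration from 0.6 nM upwards.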

[2] = AP1 Signaling Pathway (AID 357); settings: ME-180 AP-1-bla reporter, EGF-induced, beta-lactamase ratio, 5 h; at 7.69 µM (top of the series) unless noted;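 further: ME-180 reporter cells stimulated with EGF at its EC50 level; on the % scale 0 is the no-effect control and ±100 the full control effect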
Procedure, shortened: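 A ratiometric CCF4 readout (405 nm excitation; 460 and 530 nm emission) quantified AP-1-driven beta-lactamase in ME-180 cells after 5 h with compound and EC50 EGF; AC50 values were derived for activators and inhibitors.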

[3] = molecular target: Glucocorticoid receptor (Homo sapiens) (UniProt P04150); experiment: GR-GFP Redistribution (AID 450;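 active means compounds whose dose series gives a full or clear partial fitted curve of increased nuclear translocation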; further: potency means the concentration at half of the fitted maximal effect); settings: U2OS GR-GFP nuclear translocation, laser cytometry, 2 h
[4] = molecular target: Glucocorticoid receptor (Homo sapiens) (UniProt P04150); experiment: GR-EFC Redistribution (AID 451; calls by dose curve; further: potency means the concentration at half of the fitted maximal effect); settings: CHO-K1 GR-EFC translocation, beta-gal luminescence, 2 h
Procedure, shortened: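 Translocation of GR-ED fusion to nuclear EA restores b-gal, read by luminescence after 1 h room-temperature detection. Engineered CHO-K1 biosensor cells, 1,000/well, exposed 2 h at 37 C to titrations up to 46 uM final.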

[5] = molecular target: Mitogen-activated protein kinase 10 (Mus musculus) (UniProt Q61831); experiment: JNK3 AlphaScreen Assay (AID 530); settings: JNK3 lysate, c-Jun phosphorylation; series mostly up to 11.4 µM;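 further: kinase came from lysate of stimulated human HepG2 cells; signal reports phosphorylation of biotinylated GST-cJun 1-79 at Ser73 with 10 µM ATP; on the % scale 0 is the no-effect control and ±100 the full control effect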
Procedure, shortened: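 qHTS titrations with 15 min compound pre-incubation before adding ATP (10 uM final). Read-out: AlphaScreen of Ser73-phosphorylated biotin-GST-cJun using HepG2 lysate JNK3 activated by IL-1β and TNFα.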

[6] = molecular target: 3',5'-cyclic-AMP phosphodiesterase 4B (Homo sapiens) (UniProt Q07343); experiment: qHTS Assay for Inhibitors of PDE-IV (AID 607; active means well fitted activation curve with a large enough effect in the main read-out, with a control signal flat, not every such curve was filed as active; further: % of control where 0% means no effect); settings: HEK293 ACTOne CNG channel cells, membrane potential fluorescence; series mostly up to 22.9 µM
Procedure, shortened: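 HEK293 ACTOne cells with CNG channel (1000/well), endogenous PDE4; membrane potential dye, compounds up to 22.9 uM final. Fluorescence Ex 535/Em 590; RO 20-1724 (100 uM final) as reference.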

[7] = Stat Signaling Pathway (AID 446); settings: ME-180 SIE beta-lactamase reporter, IL-6 stimulated, 5 h; at 7.69 µM (top of the series) unless noted;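 further: ME-180 cervical cancer cells given 40 pM IL-6 alongside compound; SIE-controlled beta-lactamase reporter measured as 460/530 nm FRET emission ratio; on the % scale 0 is the no-effect control and ±100 the full control effect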
Procedure, shortened: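 Normalization used AC90 stimulation (300 pM IL-6) and AC90 inhibition (125 nM pan-JAK inhibitor at 40 pM IL-6). The underlying signal is SIE-driven beta-lactamase in ME-180 cells after 5 h IL-6 exposure with compound.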

[8] = molecular target: Cytochrome P450 2C9 (Homo sapiens) (UniProt P11712); experiment: qHTS Assay for Inhibitors and Substrates of Cytochrome P450 2C9 (AID 883; active means well fitted curve in the direction sought with a large enough effect; an effect the other way counts as inactive or inconclusive; further: potency means the concentration at half of the fitted maximal effect; nearly all actives have a fitted effect of over 60% in size); settings: recombinant CYP2C9, luciferin-H luminescence, 60 min; series mostly up to 11.4 µM
Procedure, shortened: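 Turnover of Luciferin-H (100uM, KM) by 10nM human CYP2C9 was measured over 60 min at 37C with NADPH regeneration; inhibitors and some substrates reduce luminescence. Data normalized to sulphaphenazole 57uM.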

[9] = molecular target: Cytochrome P450 2C19 (Homo sapiens) (UniProt P33261); experiment: qHTS Assay for Inhibitors and Substrates of Cytochrome P450 2C19 (AID 899; active means well fitted curve in the direction sought with a large enough effect; an effect the other way counts as inactive or inconclusive; further: nearly all actives have a fitted effect of over 60% in size; further: potency means the concentration at half of the fitted maximal effect); settings: recombinant CYP2C19, luciferin-H EGE luminescence; series mostly up to 11.4 µM
Procedure, shortened: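 Reactions contain 5nM enzyme, 10uM Luciferin-H EGE (KM) and 50mM KPO4; compound preincubates 10 min at 37C, NADPH regeneration starts turnover for 60 min. Luminescence after detection reagent gives activity.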

[10] = molecular target: Cytochrome P450 3A4 (Homo sapiens) (UniProt P08684); experiment: qHTS Assay for Inhibitors and Substrates of Cytochrome P450 3A4 (AID 884; active means well fitted curve in the direction sought with a large enough effect; an effect the other way counts as inactive or inconclusive; further: potency means the concentration at half of the fitted maximal effect; nearly all actives have a fitted effect of over 50% in size); settings: recombinant CYP3A4, Luciferin-PPXE luminescence; series mostly up to 57.1 µM
Procedure, shortened: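 Luminescent readout of luciferin produced by CYP3A4 (20 nM) dealkylation of Luciferin-PPXE, 25 uM (its KM). NADPH-driven reaction ran 60 min at RT after 10 min compound preincubation; data scaled to 57 uM ketoconazole as 100% inhibition.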

[11] = molecular target: Cytochrome P450 3A4 (Homo sapiens) (UniProt P08684); experiment: qHTS Assay for Activators of Cytochrome P450 3A4 (AID 885; active means well fitted curve in the direction sought with a large enough effect; an effect the other way counts as inactive or inconclusive; further: nearly all actives have a fitted effect of over 65% in size); settings: recombinant CYP3A4, Luciferin-PPXE luminescence, 60 min; series mostly up to 11.4 µM
Procedure, shortened: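 Human CYP3A4 dealkylates Luciferin-PPXE to luciferin, which luciferase detection converts to light. Substrate was at its KM (25uM), buffer 200mM KPO4, reaction 60 min at RT.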

[12] = qHTS Assay for Identification of Small Molecule Agonists for Hypoxia Response Element Signaling Pathway (AID 914; active means well fitted activation curve with a large enough effect in the signal ratio, with a control signal flat, not every such curve was filed as active; the % refers to the signal ratio; further: % of control where 0% means no effect); settings: ME-180 HRE-bla reporter, beta-lactamase ratio, CoCl2, 17 h; activation: stronger effect = higher value
Procedure, shortened: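 ME-180 cells carrying an HRE-driven beta-lactamase reporter were treated with compounds in a titration series plus an EC50 level of CoCl2 for 17 h at 37 degrees Celsius; CCF4 readout as the 460nm/530nm ratio gave AC50 values.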

[13] = molecular target: Cytochrome P450 1A2 (Homo sapiens) (UniProt P05177); experiment: p450-cyp1a2 (AID 410; calls by dose curve; further: potency means the concentration at half of the fitted maximal effect;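 on activity change, negative = inhibition: -100% = full effect of reference inhibitor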); settings: recombinant CYP1A2, luciferin-ME demethylation, luminescence; series mostly up to 11.4 µM
Procedure, shortened: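 Luminescent demethylation readout: Luciferin-ME (100uM, equal to Km) turned over by 20nM CYP1A2 for 60 min at room temperature after NADPH regeneration addition, following 10 min compound preincubation. Normalization used 57 uM furafylline as full inhibition.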

[14] = NFAT Signaling Pathway (AID 444); settings: Jurkat NFAT-bla M1, carbachol, beta-lactamase ratio, 5 h; at 7.69 µM (top of the series) unless noted;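 further: carbachol stimulus at about its EC50 of 1 µM final; on the % scale 0 is the no-effect control and ±100 the full control effect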
Procedure, shortened: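 Read-out: CCF4 FRET ratio (460 nm/530 nm) after 1 h RT dye loading, used for %activity and AC50 from titration series. Cells: Jurkat NFAT-β-lactamase/M1 line, treated with compound plus 1 uM carbachol for 5 h, 37 °C.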

Sequence of Lysosomal acid glucosylceramidase (Homo sapiens) (P04062 whole entry, looked up): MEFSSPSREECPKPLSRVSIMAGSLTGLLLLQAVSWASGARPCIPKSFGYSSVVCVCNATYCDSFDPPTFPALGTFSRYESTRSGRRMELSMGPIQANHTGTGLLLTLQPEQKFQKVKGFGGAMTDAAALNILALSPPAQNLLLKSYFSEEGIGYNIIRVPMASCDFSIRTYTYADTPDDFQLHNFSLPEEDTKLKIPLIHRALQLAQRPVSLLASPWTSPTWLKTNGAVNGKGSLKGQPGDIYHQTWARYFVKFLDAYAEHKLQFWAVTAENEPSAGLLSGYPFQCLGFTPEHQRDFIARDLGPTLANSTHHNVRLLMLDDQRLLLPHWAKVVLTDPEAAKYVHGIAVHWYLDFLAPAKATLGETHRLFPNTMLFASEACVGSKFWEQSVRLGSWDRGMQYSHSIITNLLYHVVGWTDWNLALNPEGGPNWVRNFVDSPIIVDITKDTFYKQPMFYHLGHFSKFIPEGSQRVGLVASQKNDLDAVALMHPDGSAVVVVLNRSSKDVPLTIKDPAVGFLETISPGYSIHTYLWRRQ
Sequence of Cytochrome P450 1A2 (Homo sapiens) (P05177 whole entry, looked up): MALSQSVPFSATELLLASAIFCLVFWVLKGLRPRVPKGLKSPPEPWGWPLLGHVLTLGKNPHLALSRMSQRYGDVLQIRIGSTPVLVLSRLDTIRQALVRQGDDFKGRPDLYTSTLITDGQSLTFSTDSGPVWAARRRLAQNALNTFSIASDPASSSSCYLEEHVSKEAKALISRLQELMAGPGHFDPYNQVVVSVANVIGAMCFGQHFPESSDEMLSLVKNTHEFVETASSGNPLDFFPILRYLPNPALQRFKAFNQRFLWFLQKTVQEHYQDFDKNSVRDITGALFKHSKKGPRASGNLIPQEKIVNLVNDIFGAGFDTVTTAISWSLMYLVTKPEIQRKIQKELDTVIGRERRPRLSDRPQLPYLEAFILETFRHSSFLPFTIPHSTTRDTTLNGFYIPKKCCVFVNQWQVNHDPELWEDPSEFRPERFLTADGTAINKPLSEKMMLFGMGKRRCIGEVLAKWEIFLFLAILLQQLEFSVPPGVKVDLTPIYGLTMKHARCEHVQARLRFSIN
Sequence of Glucocorticoid receptor (Homo sapiens) (P04150 whole entry, looked up, the tested form may be a part): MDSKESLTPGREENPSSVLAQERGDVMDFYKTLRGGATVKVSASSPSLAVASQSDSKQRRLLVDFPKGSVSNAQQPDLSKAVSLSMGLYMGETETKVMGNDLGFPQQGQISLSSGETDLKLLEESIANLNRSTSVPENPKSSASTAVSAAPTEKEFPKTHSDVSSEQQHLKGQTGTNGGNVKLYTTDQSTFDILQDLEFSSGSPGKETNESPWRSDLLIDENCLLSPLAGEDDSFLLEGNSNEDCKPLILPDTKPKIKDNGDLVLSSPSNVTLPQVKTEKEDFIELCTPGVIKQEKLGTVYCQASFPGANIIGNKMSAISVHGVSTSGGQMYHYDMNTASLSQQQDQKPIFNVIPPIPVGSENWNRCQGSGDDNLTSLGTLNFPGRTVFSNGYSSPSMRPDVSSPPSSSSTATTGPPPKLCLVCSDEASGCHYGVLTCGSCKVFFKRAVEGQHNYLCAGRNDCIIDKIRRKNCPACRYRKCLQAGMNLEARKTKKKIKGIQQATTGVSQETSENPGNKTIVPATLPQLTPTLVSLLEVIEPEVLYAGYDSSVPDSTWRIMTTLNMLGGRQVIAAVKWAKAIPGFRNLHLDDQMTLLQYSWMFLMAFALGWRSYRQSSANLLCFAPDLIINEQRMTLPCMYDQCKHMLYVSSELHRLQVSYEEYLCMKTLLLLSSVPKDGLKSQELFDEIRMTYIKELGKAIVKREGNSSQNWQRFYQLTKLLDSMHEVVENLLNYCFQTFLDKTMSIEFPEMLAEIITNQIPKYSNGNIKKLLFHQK
Sequence of 3',5'-cyclic-AMP phosphodiesterase 4B (Homo sapiens) (Q07343 whole entry, looked up): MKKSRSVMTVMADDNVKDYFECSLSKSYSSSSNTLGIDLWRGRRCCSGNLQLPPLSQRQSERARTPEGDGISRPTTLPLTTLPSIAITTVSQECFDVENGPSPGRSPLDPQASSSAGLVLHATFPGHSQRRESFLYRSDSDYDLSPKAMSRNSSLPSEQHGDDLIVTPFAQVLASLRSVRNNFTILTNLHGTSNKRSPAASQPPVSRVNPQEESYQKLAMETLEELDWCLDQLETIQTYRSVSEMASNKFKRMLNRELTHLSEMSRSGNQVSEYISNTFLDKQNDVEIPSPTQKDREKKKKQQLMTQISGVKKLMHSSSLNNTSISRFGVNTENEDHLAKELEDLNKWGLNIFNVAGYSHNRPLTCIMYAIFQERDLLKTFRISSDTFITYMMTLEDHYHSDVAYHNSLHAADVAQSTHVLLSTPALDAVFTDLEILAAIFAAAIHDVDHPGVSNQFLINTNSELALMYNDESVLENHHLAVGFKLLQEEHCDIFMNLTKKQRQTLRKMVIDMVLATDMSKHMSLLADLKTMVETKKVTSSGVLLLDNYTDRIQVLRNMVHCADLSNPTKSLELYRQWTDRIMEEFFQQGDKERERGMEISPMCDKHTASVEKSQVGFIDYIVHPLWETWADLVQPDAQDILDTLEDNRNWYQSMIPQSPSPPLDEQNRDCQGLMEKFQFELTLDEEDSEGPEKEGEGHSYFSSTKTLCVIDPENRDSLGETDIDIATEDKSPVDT
Sequence of Cytochrome P450 3A4 (Homo sapiens) (P08684 whole entry, looked up): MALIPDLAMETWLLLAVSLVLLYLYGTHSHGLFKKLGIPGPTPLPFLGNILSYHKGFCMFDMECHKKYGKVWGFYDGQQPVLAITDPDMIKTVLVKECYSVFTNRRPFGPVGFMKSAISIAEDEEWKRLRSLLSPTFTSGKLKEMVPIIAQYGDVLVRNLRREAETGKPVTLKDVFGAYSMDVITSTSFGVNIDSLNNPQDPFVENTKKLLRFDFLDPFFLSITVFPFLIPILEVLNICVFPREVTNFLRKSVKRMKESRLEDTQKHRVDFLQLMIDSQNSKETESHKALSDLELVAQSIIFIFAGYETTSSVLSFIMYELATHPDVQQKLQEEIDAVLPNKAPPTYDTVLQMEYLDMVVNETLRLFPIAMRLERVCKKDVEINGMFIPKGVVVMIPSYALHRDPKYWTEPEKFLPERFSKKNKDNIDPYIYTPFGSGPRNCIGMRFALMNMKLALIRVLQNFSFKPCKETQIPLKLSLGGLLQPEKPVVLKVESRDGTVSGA
Sequence of Cytochrome P450 2C9 (Homo sapiens) (P11712 whole entry, looked up): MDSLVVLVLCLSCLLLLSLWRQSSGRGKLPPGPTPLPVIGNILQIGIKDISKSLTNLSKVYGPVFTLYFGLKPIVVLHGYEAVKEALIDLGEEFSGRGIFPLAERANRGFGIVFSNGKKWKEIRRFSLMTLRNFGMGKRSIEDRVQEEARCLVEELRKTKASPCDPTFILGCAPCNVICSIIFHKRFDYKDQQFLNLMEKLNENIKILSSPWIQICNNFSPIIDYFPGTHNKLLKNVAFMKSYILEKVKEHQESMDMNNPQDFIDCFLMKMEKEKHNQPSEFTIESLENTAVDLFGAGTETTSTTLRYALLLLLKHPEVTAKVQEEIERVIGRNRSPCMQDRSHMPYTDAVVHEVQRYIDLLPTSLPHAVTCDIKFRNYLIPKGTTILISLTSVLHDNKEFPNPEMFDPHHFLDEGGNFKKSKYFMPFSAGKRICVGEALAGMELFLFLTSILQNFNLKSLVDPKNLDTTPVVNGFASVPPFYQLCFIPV
Sequence of Cytochrome P450 2C19 (Homo sapiens) (P33261 whole entry, looked up): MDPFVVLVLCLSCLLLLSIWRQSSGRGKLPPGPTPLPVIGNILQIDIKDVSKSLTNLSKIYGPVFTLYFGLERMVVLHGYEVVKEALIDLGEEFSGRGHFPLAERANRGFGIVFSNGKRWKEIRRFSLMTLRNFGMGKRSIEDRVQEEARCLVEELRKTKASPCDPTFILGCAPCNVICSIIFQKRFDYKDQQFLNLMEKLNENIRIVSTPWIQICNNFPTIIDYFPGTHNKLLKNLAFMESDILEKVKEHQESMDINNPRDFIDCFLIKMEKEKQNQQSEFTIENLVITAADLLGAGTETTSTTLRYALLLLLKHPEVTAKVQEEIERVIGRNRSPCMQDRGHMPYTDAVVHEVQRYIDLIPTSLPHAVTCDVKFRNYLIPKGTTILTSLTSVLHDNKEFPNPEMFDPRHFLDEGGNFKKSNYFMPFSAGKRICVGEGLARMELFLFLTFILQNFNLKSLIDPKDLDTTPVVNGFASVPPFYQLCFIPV

Row | SMILES | Potency [1] [µM] | activity change, negative = inhibition [2] [%] | Potency [3] | Potency [4] [µM] | Potency [5] | Potency [6] | activity, negative = inhibition [7] [%] | Potency [8] | Potency [9] | Potency [10] | Potency [11] | activation [12] [%] | activity change, negative = inhibition [13] | activity change, negative = inhibition [14] [%] | Potency [13]
1 | CC1(C)COCN1COC1CCCCC1 | > 11.4 | -2.54 | > 46 µM | > 9.22 | inactive | inactive |  |  |  |  |  |  |  |  | 
2 | CN(C)CN1CSC(=S)N(CN(C)C)C1 | > 11.4 | -2.13 | > 46 µM | > 9.22 | inactive | inactive | 0.0184 | 3.16 µM (active) | 3.16 µM (active) |  |  |  |  |  | 
3 | CN(C)Cc1cc(C(F)(F)F)ccc1C(O)(c1ccccc1)c1ccccc1 | > 11.4 | 19.8 | > 46 µM | > 9.22 | inactive | inactive | 9.65 |  |  | 0.794 µM (active) | inactive | 25.7 |  |  | 
4 | CN1CCC[C@H](C(=O)OCC(=O)[C@]2(O)CC[C@@H]3[C@H]4CCC5=CC(=O)CC[C@@]5(C)[C@H]4[C@@H](O)C[C@]32C)C1 | > 11.4 | 11 | 0.135 µM (active) |  | inactive | inactive | -2.61 |  |  |  |  |  |  |  | 
5 | CC1CCN(CC[S-])CC1.O.O.[Cl][Pt] | > 11.4 | 29.8 | > 46 µM | > 9.22 | inactive | inactive |  |  |  |  |  |  |  |  | 
6 | CC(C)(C)c1ccc(O)c(CN(Cc2cc(C(C)(C)C)ccc2O)c2ccccc2)c1 | > 11.4 | 4.11 | > 46 µM | > 9.22 | inactive | inactive | 2.48 |  |  |  |  | 12.3 |  |  | 
7 | NS(=O)(=O)c1ccc(N=Nc2ncccc2O)cc1 | > 11.4 | 7.11 | > 46 µM | > 9.22 | inactive | inactive | 5.47 |  |  |  | inactive |  |  |  | 
8 | Cn1cnc([N+](=O)[O-])c1Sc1nnc(-c2cccnc2)n1C | > 11.4 | 19.7 | > 46 µM |  | inactive | inactive | 4.54 |  |  |  |  |  |  |  | 
9 | Cc1cc(Nc2ccc(N=Nc3ccc(O)c4ncccc34)cc2)nc(C)n1 | > 11.4 | 9.64 | > 46 µM | > 9.22 | inactive | inactive |  |  |  |  |  |  |  |  | 
10 | O=c1cnc2cnc(N3CCNCC3)nc2n1CCc1ccccc1 | > 11.4 | -5.27 | > 9.22 µM | > 46 | inactive | inactive | -12.8 |  |  |  | inactive |  |  |  | 
11 | c1cc(CSc2ncnc3nc[nH]c23)ccn1 | > 11.4 | 10.4 | > 46 µM |  | inactive | inactive | -2.3 |  |  |  |  | -3.44 |  |  | 
12 | O=C(c1[nH]o[n+](=O)c1C(=O)c1csc2ccccc12)c1csc2ccccc12 | > 11.4 | 3.39 | > 46 µM | > 9.22 | inactive | inactive | -7.78 | 1.58 µM (active) |  |  | inactive |  |  |  | 
13 | O=C(O)CC[P+](c1ccccc1)(c1ccccc1)c1ccccc1 | > 11.4 | 2.51 | > 46 µM | > 9.22 | inactive |  | 4.75 |  | inactive |  |  |  |  |  | 
14 | O=C(O)COc1c(Cl)cc(Cl)c2cccnc12 | > 11.4 |  | > 46 µM | > 9.22 | inactive | inactive | -0.716 |  |  |  |  |  | -1.3% [at 2.29 µM] | 1.63 | 
15 | COCCn1c(=O)c(CCc2ccccc2)nc2cnc(Oc3cccc(Cl)c3)nc21 | > 11.4 |  | > 9.22 µM | > 46 |  |  | -17.3 |  |  | 0.794 µM (active) | inactive |  |  | -14.7 | 3.98 µM (active)
16 | Nc1n[nH]c2ccccc12 | > 11.4 |  | > 46 µM | > 9.22 | inactive | inactive | -1.94 |  |  |  | inactive |  | -9.1% [at 2.29 µM] | 3.29 | 
17 | CCCCNN | > 11.4 |  | > 46 µM | > 9.22 | inactive | inactive | 4.29 |  |  |  |  |  | -6.5% [at 2.29 µM] | 9.69 | 
18 | COc1cccc(Nc2ncc3ncc(=O)n(C4CC4)c3n2)c1 | > 11.4 |  | > 9.22 µM | > 46 | inactive | inactive | -24.1 |  |  |  | inactive |  |  | -22.2 | 0.631 µM (active)
